Our source for the outcome, Potency and PLD induction values is PubChem BioAssay (Tox21).

Experiment [1] is described as follows: qHTS assay to identify small molecule antagonists of the androgen receptor (AR) signaling pathway using the MDA cell line in the presence of 0.5 nM R1881 - cell viability counter screen (AID 1259242). Further: nearly all actives have a fitted effect of over 45% in size. A digest of the protocol:
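Viability of MDA-kb2 cells was multiplexed with the luciferase AR readout; after 16 hr with compounds and R1881 at 0.5 nM final, CellTiter-Fluor fluorescence was recorded.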
Background: Quantitative high-throughput screening tests each substance at several concentrations.

In experiment [2] the target is Estrogen receptor (Homo sapiens) (UniProt P03372). Nature of the experiment: qHTS assay to identify small molecule antagonists of the estrogen receptor alpha (ER-alpha) signaling pathway using the BG1 cell line in the presence of 0.1 nM 17-beta-estradiol (AID 1259244). Further: nearly all actives have a fitted effect of over 50% in size. Further: potency means the concentration at half of the fitted maximal effect. A digest of the protocol:
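Estradiol at 0.1 nM (final) stimulates the endogenous ER-alpha of VM7Luc4E2 cells carrying an ERE-driven luciferase; compounds are co-incubated 22 h at 37C and luciferase output quantified by luminescence.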

A short description of experiment [3]: qHTS assay to identify small molecule HDAC inhibitors (AID 1259364). Further: potency means the concentration at half of the fitted maximal effect.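 Further: wild-type HCT-116 cells with endogenous class I/II HDAC activity; nearly all actives have a fitted effect of over 45% in size.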 An outline of the steps: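 Read-out: luminescence of HDAC-Glo I/II reagent, 30 min RT, reflecting class I/II deacetylase activity in whole HCT-116 cells pre-exposed 2 h to DMSO-dissolved compounds.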
Experiment [4] can be described thus: qHTS assay to identify small molecule HDAC inhibitors - cell viability counter screen (AID 1259365). Further: series mostly up to about 92 µM; nearly all actives have a fitted effect of over 50% in size. A digest of the protocol:
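HCT-116 (wild type), 1,500 cells/well, overnight 37C/5% CO2; compound in DMSO 2hr; CellTiter-Glo 30min RT; luminescence read.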

Experiment [5] is described as follows: qHTS assay to identify small molecule agonists of the sonic hedgehog signaling (Shh) pathway - cell viability counter screen (AID 1259366). Further: nearly all actives have a fitted effect of over 50% in size. An outline of the steps: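 CellTiter-Fluor fluorescence read-out, 1 hr at 37C, added after 23hr compound exposure. Cells: 3T3 Gli1-Luc, an NIH/3T3 clone with stably integrated Gli1-Luc reporter, plated 4hr before compound.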

The nature of experiment [6]: qHTS assay to identify small molecule antagonists of the sonic hedgehog signaling (Shh) pathway - cell viability counter screen (AID 1259367). Further: nearly all actives have a fitted effect of over 55% in size. A digest of the protocol: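 After a 4 hr settling period, 3T3 Gli1-Luc cells were treated with DMSO-dissolved chemicals and conditioned medium, kept 24 hr at 37C in 5% CO2, and assayed for viability by CellTiter-Fluor fluorescence following 1 hr reagent incubation.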

A short description of experiment [7]: qHTS assay to identify small molecule agonists of the sonic hedgehog signaling (Shh) pathway (AID 1259368; calls by dose curve;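 further: NIH/3T3-derived 3T3Gli1-Luc cells carrying a stable Gli1-driven firefly luciferase reporter; series mostly up to about 92 µM; nearly all actives have a fitted effect of over 15% in size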). An outline of the steps: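 A Gli1 transcriptional response element controlled firefly luciferase in 3T3Gli1-Luc cells. Compounds and a positive control were added 4 hr after plating, and cells were incubated a further 24 hr at 37 C before luminescence detection.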

Experiment [8] is described as follows: qHTS assay to identify small molecule antagonists of the sonic hedgehog signaling (Shh) pathway (AID 1259369; calls by dose curve; further: nearly all actives have a fitted effect of over 45% in size). A digest of the protocol: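 For antagonist detection, the reporter line received test compounds together with conditioned medium, incubated 24hr at 37 C, 5% CO2, then luminescence was recorded following 30min room-temperature luciferase reagent incubation.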

The target in experiment [9] is Estrogen receptor beta (Homo sapiens) (UniProt Q92731). Nature of the experiment: qHTS assay to identify small molecule agonists of the estrogen receptor beta (ER-beta) signaling pathway (AID 1259377; active means well fitted activation curve with a large enough effect in the signal ratio in the repeat runs, not every such curve was filed as active; the % refers to the signal ratio). An outline of the steps: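 Beta-lactamase reporter readout: fluorescence of LiveBLAzer B/G FRET substrate after 2 h at room temperature, following 16 h compound treatment of ER-beta-UAS-bla HEK293T cells at 37C in 2% charcoal-stripped FBS medium.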

Experiment [10] shares this target. Nature of the experiment: qHTS assay to identify small molecule antagonists of the estrogen receptor beta (ER-beta) signaling pathway (AID 1259378; active means well fitted inhibition curve with a large enough effect in the signal ratio in the repeat runs, not every such curve was filed as active; the % refers to the signal ratio). An outline of the steps:
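ER-beta-UAS-bla HEK293T (GripTite) cells in 2% charcoal-stripped FBS medium were preincubated 6 hr at 37C, dosed with compound, then stimulated with 1 nM E2 (final) for 16 hr; beta-lactamase reporter read by B/G FRET fluorescence after 2 hr substrate loading.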

Experiment [11] can be described thus: qHTS assay to identify small molecule agonists of the androgen receptor (AR) signaling pathway in the presence of an antagonist - cell viability counter screen (AID 1259379).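 Further: MDA-kb2 human breast cancer cells carrying an MMTV luciferase reporter; series mostly up to about 92 µM; nearly all actives have a fitted effect of over 25% in size.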 A digest of the protocol:
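Seed MDA-kb2 at 3,000 cells/well; incubate 5 hr, 37C, 0% CO2. Add nilutamide to 3.0uM final, then pin compounds at 15 concentrations. Incubate 16 hr. Add CellTiter-Fluor at 15 hr, read fluorescence after 1 hr.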

Experiment [12] is described as follows: qHTS assay to identify small molecule agonists of the estrogen receptor beta (ER-beta) signaling pathway - cell viability counter screen (AID 1259380). Further: nearly all actives have a fitted effect of over 30% in size. A digest of the protocol:
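CellTiter-Glo read, 30 min RT, same wells as bla assay; cells ER-beta-UAS-bla HEK293T; 16 hr compound, 37C; medium 2% charcoal-stripped FBS.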

Experiment [13] is described as follows: qHTS assay to identify small molecule antagonists of the estrogen receptor beta (ER-beta) signaling pathway - cell viability counter screen (AID 1259382). Further: series mostly up to about 92 µM; nearly all actives have a fitted effect of over 55% in size. A digest of the protocol:
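In this multiplexed counter screen, cells were seeded at 2,000 per well in medium with 2% charcoal-stripped FBS and incubated 6 hr before compound and 1nM final E2 were added. Sixteen hours later, ATP-based luminescence reported viability.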

For experiment [14], the target named is Estrogen receptor (Homo sapiens) (UniProt P03372). Description: qHTS assay to identify small molecule agonists of the estrogen receptor alpha (ER-alpha) signaling pathway in the presence of an antagonist (AID 1259383; calls by dose curve; further: top concentration of the series differs between compounds; nearly all actives have a fitted effect of over 15% in size). An outline of the steps:
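Stably transfected VM7Luc4E2 reporter cells, kept 5 days in charcoal-stripped serum, received ICI-182,780 at 10.0nM final before compound addition. Following 22hr incubation at 37C and 5% CO2, luciferase signal was read by luminescence.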

Experiment [15] can be described thus: qHTS assay to identify small molecule agonists of the estrogen receptor alpha (ER-alpha) signaling pathway in the presence of an antagonist - cell viability counter screen (AID 1259386).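 Further: cells exposed to compounds for 22 h at 37 °C before the viability read; nearly all actives have a fitted effect of over 30% in size.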 Further: potency means the concentration at half of the fitted maximal effect. An outline of the steps: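 Viability counter screen using VM7Luc4E2 (full-length ER-alpha, four ERE-luciferase). The cells were treated with compounds alongside ICI-182,780 10.0nM for 22hr, and live-cell protease fluorescence was quantified with CellTiter-Fluor.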

In experiment [16] the target is Androgen receptor (Homo sapiens) (UniProt P10275). Description: qHTS assay to identify small molecule antagonists of the androgen receptor (AR) signaling pathway using the MDA cell line in the presence of 0.5 nM R1881 (AID 1259243). Further: nearly all actives have a fitted effect of over 50% in size. A digest of the protocol: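 Reporter cells cultured without CO2 receive test chemicals, then 0.5 nM R1881 final; after 16 hr at 37C, ONE-Glo is added and light output recorded.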

The nature of experiment [17]: qHTS assay to identify small molecule agonists or antagonists of the thyroid stimulating hormone receptor (TSHR) signaling pathway - wild type cell line counter screen (AID 1259384; calls by dose curve). An outline of the steps: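 Wild-type HEK293 cells were plated 18 h at 37 C/5% CO2, pin-dosed with compound plus Ro20-1724 medium, held 30 min at room temperature, then given cAMP-d2 and anti-cAMP-cryptate; fluorescence was read after 1 h. Fifteen concentrations, triplicate.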

In experiment [18] the target is Thyrotropin receptor (Homo sapiens) (UniProt P16473). Nature of the experiment: qHTS assay to identify small molecule antagonists of the thyroid stimulating hormone receptor (TSHR) signaling pathway (AID 1259385; calls by dose curve; further: nearly all actives have a fitted effect of over 20% in size). A digest of the protocol:
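TSHR-HEK293 cells were plated and held 18 h at 37C/5% CO2, then given compound plus Ro20-1724 and stimulated with TSH at 1.5 ng/mL final. After 30 min at room temperature, cAMP was detected with cAMP-d2/anti-cAMP-cryptate (1 h) by fluorescence.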

A short description of experiment [19]: qHTS assay to identify small molecule phospholipidosis (PLD) inducers (AID 1259344; active means well fitted curve in the direction sought with a large enough effect; an effect the other way counts as inactive or inconclusive). An outline of the steps: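 HepG2 cells grown on collagen I take up LipidTOX Red while exposed to compound for 24 h; after fixation they are imaged at 20x and pit metrics are extracted.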
Experiment [20] addresses Androgen receptor (Homo sapiens) (UniProt P10275). Nature of the experiment: qHTS assay to identify small molecule agonists of the androgen receptor (AR) signaling pathway in the presence of an antagonist (AID 1259381; calls by dose curve; further: nearly all actives have a fitted effect of over 15% in size). An outline of the steps: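 Test compounds at 15 concentrations were incubated for 16hr with MDA-kb2 reporter cells in presence of 3.0uM nilutamide (final). Signal: ONE-Glo luciferase luminescence.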

Unmarked numbers belong to inactive results. Results filed as inconclusive are left out. Activity calls are given as the source filed them. Unless noted, the call rests on the fitted dose curve; in most records, active means well fitted curve in the direction sought with a large enough effect in the repeat runs; inconclusive means weak or mixed curves; inactive means no such curve, though single readings can be large; an effect the other way counts as inactive or inconclusive.
On the % scale 0 is the no-effect control and ±100 the full control effect.

Sequence of Androgen receptor (Homo sapiens) (P10275 whole entry, looked up): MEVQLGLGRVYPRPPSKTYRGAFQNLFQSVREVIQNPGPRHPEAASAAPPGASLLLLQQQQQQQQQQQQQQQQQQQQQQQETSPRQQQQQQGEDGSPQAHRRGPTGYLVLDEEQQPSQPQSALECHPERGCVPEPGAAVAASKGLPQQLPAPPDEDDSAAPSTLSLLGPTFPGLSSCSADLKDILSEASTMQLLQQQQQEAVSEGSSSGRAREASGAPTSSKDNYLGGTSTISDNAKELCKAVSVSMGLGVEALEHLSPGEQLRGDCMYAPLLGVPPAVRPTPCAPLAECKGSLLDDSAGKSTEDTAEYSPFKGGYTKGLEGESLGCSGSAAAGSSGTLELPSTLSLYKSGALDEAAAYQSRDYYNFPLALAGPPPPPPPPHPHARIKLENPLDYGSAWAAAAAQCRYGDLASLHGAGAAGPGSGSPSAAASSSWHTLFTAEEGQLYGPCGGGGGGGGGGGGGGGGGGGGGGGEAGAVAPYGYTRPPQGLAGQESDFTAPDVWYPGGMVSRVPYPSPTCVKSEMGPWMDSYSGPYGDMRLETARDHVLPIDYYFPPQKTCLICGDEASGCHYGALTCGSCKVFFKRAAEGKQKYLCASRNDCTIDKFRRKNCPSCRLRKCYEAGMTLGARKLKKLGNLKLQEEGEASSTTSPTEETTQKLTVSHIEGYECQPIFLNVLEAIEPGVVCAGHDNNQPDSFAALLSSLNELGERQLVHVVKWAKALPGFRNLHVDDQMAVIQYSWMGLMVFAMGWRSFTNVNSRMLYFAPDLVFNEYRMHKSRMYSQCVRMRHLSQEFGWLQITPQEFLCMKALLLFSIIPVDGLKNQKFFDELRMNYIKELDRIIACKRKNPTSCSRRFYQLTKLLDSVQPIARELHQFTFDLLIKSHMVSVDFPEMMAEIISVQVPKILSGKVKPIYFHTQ
Sequence of Estrogen receptor beta (Homo sapiens) (Q92731 whole entry, looked up): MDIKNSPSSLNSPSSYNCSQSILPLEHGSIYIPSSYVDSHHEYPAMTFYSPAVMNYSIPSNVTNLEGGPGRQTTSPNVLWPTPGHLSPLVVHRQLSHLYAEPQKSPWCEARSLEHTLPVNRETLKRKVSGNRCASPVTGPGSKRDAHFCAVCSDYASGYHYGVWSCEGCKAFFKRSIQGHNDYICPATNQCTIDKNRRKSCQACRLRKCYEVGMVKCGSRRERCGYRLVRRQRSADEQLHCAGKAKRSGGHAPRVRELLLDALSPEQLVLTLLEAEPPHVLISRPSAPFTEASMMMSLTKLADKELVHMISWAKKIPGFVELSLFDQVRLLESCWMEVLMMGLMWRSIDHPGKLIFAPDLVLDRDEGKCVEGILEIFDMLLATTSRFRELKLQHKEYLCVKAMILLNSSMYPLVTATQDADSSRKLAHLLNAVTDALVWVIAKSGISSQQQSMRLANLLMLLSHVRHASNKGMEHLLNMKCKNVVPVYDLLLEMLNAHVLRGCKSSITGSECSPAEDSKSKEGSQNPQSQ
Sequence of Estrogen receptor (Homo sapiens) (P03372 whole entry, looked up): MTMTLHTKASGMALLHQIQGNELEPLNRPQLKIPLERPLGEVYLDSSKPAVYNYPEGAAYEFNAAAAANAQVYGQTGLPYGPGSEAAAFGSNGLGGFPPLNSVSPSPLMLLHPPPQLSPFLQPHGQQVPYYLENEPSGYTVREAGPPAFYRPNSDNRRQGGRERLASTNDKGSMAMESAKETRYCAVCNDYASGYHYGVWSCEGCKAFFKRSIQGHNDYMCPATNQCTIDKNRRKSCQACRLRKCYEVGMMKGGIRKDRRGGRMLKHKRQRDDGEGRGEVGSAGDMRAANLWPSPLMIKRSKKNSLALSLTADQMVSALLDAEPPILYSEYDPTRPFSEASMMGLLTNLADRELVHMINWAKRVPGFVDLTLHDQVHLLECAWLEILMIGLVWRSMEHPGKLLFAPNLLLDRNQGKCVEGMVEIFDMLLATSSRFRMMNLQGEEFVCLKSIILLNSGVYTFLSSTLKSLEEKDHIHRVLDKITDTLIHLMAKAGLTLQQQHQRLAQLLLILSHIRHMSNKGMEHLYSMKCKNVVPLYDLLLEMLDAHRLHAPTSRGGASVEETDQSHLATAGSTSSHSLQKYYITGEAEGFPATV
Sequence of Thyrotropin receptor (Homo sapiens) (P16473 whole entry, looked up): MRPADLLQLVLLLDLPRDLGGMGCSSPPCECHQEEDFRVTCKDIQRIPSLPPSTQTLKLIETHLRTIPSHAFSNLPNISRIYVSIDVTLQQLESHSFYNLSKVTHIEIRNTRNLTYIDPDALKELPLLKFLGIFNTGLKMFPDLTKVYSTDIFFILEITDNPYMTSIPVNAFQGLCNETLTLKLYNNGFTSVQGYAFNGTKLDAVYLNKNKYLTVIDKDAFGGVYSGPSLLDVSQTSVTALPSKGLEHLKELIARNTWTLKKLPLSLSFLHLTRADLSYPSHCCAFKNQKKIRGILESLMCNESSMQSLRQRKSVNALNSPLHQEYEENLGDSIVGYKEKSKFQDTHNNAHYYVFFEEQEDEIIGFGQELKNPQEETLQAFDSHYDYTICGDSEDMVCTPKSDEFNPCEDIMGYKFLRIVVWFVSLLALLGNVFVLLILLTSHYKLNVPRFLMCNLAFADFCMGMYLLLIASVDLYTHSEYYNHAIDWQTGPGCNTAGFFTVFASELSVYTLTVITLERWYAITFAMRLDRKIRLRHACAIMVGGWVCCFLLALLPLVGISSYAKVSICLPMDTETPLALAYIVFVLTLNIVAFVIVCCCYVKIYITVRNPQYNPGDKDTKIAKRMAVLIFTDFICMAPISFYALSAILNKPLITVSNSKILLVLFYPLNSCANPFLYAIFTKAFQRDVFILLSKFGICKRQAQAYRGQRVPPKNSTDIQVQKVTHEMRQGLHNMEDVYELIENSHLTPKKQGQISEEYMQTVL

In the case of `C=C(C)CN(CC)c1c([N+](=O)[O-])cc(C(F)(F)F)cc1[N+](=O)[O-]`, the result in experiment [1], in experiment [4], in [7] and in experiment [9] was inactive. The Potency result in [2], in experiment [3], in experiment [5], in experiment [6], in experiment [8] and in experiment [10] was “inactive” throughout. Moreover, the Potency result in experiment [11], in experiment [12], in experiment [13], in experiment [14] and in experiment [15] was “inactive” each time.

For the compound `CNC(=O)N(C)c1nc2ccccc2s1`, the result in experiment [1], in [4] and in [7] was inactive. Besides, the Potency entry in experiment [16], in [5], in experiment [6], in experiment [8], in [11] and in experiment [13] was “inactive” throughout. The Potency result in [17], in experiment [18] and in experiment [15] was “inactive” each time. Besides, in experiment [3], the Potency is 0.545 µM (active).

As to `O=C1CN=C(c2ccccc2)c2cc([N+](=O)[O-])ccc2N1`, the outcome in experiment [1], in experiment [19], in [4], in experiment [7] and in experiment [9] was inactive. Also, the Potency result in experiment [2], in experiment [3], in [5], in experiment [6], in experiment [8] and in experiment [10] was “inactive” each time. Moreover, the Potency entry in [11], in experiment [12], in [13], in experiment [14], in experiment [17] and in [18] was “inactive” each time. For the same compound, in [15], the Potency entry is “inactive”.

Turning to `COc1cc(OC)nc(Oc2cccc(Oc3nc(OC)cc(OC)n3)c2C(=O)O)n1`, the result in experiment [1], in [4], in experiment [7] and in experiment [9] was inactive. Moreover, the Potency entry in experiment [16], in experiment [3], in [5], in experiment [10], in experiment [11] and in [12] was “inactive” in each case. The Potency entry in experiment [20], in [13] and in [15] was “inactive” in each case.

Regarding `N#CCCC#N`, the result in [1], in experiment [4], in experiment [7] and in experiment [9] was inactive. Moreover, the Potency entry in experiment [2], in experiment [3], in experiment [5], in experiment [6], in experiment [8] and in experiment [10] was “inactive” in each case. In addition, the Potency result in [11], in experiment [12], in experiment [13], in [14] and in [15] was “inactive” each time.

`COC(=O)C1=CCCN(C)C1`: the result in experiment [1], in [19], in [4], in experiment [7] and in [9] was inactive. The Potency entry in experiment [2], in experiment [3], in experiment [5], in [6], in [10] and in [11] was “inactive” throughout. In addition, the Potency entry in experiment [12], in experiment [13], in [14], in experiment [17] and in experiment [18] was “inactive” each time.

As for `CCc1cc2c(s1)-n1c(C)nnc1CN=C2c1ccccc1Cl`, the outcome in experiment [1], in experiment [4], in [7] and in [9] was inactive. Further, in experiment [2], the Potency is 18.8 µM (active). The PLD induction in [19] is -2.33% [at 1.53 µM]. The Potency entry in experiment [6], in experiment [11], in experiment [12], in experiment [13] and in experiment [14] was “inactive” throughout.

Turning to `NC(=S)C(N)=S`, the result in experiment [1], in experiment [4], in [7] and in [9] was inactive. The Potency result in [2], in experiment [3], in [5], in [6], in experiment [8] and in experiment [10] was “inactive” in each case. Besides, the Potency entry in experiment [11], in experiment [12], in experiment [13] and in [14] was “inactive” in each case.

Take `CCN(CC)C(=O)[C@@H]1C=C2c3cccc4[nH]cc(c34)C[C@H]2N(C)C1`: the outcome in experiment [1], in experiment [19], in [4], in [7] and in experiment [9] was inactive. The Potency entry in experiment [2], in experiment [3], in experiment [10], in [11], in [13] and in [14] was “inactive” throughout. For the same compound, the Potency in [15] is 56.7 µM (active).
